Measured values as given in PubChem BioAssay AID588855 (National Center for Advancing Translational Sciences (NCATS), 2011).
The whole screen tested about 410,000 compounds, of which about 5,000 (1.2%) were called active. Roughly 13% stayed inconclusive and do not appear here. Calls come from the whole dose curve; as a rule, active = well fitted inhibition curve with a large enough effect; inconclusive = small, poorly fitted or top-dose-only effect; inactive = no such curve, though single readings can be large or run the other way. Shown is part of a subset that was picked to be rich in actives.

Test: qHTS for Inhibitors of TGF-b; note: nearly all actives have a fitted effect of over 65% in size
Conditions: HepG2 CAGA-GFP TGF-b/SMAD3 reporter, GFP fluorescence, 18 h, TGF-beta stimulated, 500 pg/mL final; series mostly up to 46.1 µM; activity, negative = inhibition: at the top concentration
How it was run: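 Smad-responsive CAGA-GFP expression was quantified in HEPG2 cells exposed to compounds and 500 pg/mL final TGF-beta for 18 h at 37 degrees C; unstimulated wells defined full inhibition.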
% is set by controls: 0 for no effect and ±100 for the full control effect; potency is the fitted concentration of half-maximal effect.

Row | SMILES | activity, negative = inhibition | Potency
1 | CCCOc1cccc(C(=O)Nc2cccc(NC(=O)c3ccc(C(C)(C)C)cc3)c2)c1 | -8.91% (inactive) | –
2 | COc1ccc(CNC(=O)Cn2nnc(-c3ccccc3F)n2)cc1 | -2.89% (inactive) | –
3 | COc1ccccc1-c1cc2nc(C)c(CCC(=O)O)c(C)n2n1 | 25.9% (inactive) | –
4 | O=S(=O)(c1ccc(C2CCCCC2)cc1)N1CCN(c2ccc(Cl)c(Cl)c2)CC1 | 4.43% (inactive) | –
5 | Cc1cc2c(C)nc(N/N=C/c3ccccc3)nc2o1 | 1.98% (inactive) | –
6 | CCn1c(=O)cc(OCC(=O)Nc2cc(Cl)c(OC)cc2OC)c2ccccc21 | -0.391% (inactive) | –
7 | Cc1cccc(CC(=O)Nc2cccc(-c3cn4cccnc4n3)c2)c1 | -7.3% (inactive) | –
8 | O=C(Nc1ccc(C2CC2(Cl)Cl)cc1)c1cccc([N+](=O)[O-])c1 (centres undefined) | – | 15.8 µM (active)
9 | CCCN(CCC)CCCNC(=O)Cn1cc2c(n1)-c1c(oc(C(=O)N3CCCC3)c1C)CC2 | -28.1% (inactive) | –
10 | O=C(CSc1ncc(S(=O)(=O)c2ccc(Br)cc2)c(=O)[nH]1)Nc1ccc2c(c1)OCCO2 | 32.6% (inactive) | –
11 | CCOC(=O)Nc1ccc2c(c1)N(C(=O)CCCl)c1ccccc1[S@]2=O | – | 7.08 µM (active)
12 | CCN(CC)C(=O)C1=C(C)N(Cc2ccc(C(C)(C)C)cc2)C(=O)C(CC(=O)NCc2cccc3ccccc23)C1 (centres undefined) | – | 17.8 µM (active)
13 | CCCc1cc(C(=O)Nc2ccc(Cl)cn2)cs1 | -13.9% (inactive) | –
14 | CC(=O)Nc1ccc(C=CC(=O)c2ccc([N+](=O)[O-])cc2)cc1 | -0.532% (inactive) | –
15 | CC1=Nc2cc(C(=O)NCc3ccc(C)cc3)ccc2Sc2ccc(Cl)cc21 | -12.7% (inactive) | –
16 | CC1(C)CC(=O)c2cc(C(=O)NCc3ccccc3)c(=O)[nH]c2C1 | 2.07% (inactive) | –
17 | Cc1ccc(Cn2cc(CCC(=O)NCc3ccc(OC(C)C)cc3)c3ccccc32)cc1 | -19.7% (inactive) | –
18 | CCn1c(=O)c(=O)n(CC)c2cc(S(=O)(=O)N3CCc4ccccc43)ccc21 | 8.33% (inactive) | –
19 | CCc1ccc(NC(=O)Nc2ccncc2)cc1 | -6.39% (inactive) | –
20 | Cc1ccc2nc(-c3ccc(O)cc3)c(Nc3ccc4c(c3)OCO4)n2c1 | -25.9% (inactive) | –
21 | COc1ccccc1CNC(=O)c1ccc(-n2c(C)cc3c2CCCC3)cc1 | -1.18% (inactive) | –
22 | CCOc1ccc(-c2n[nH]c3c2C(c2ccccc2OC)N(c2ccc(Br)cc2)C3=O)cc1 (centres undefined) | 1.86% (inactive) | –
23 | COc1ccc(C2=CC(c3ccccc3Cl)n3nc(-c4ccc(Cl)cc4)nc3N2)cc1 (centres undefined) | -2.29% (inactive) | –
24 | Cc1cc(C)cc(NC(=O)CSc2oc(-c3ccccc3)nc2S(=O)(=O)c2ccc(Cl)cc2)c1 | 4.95% (inactive) | –
25 | CC(C)c1cc(C(=O)NC2CCCCCC2)c2ccccc2n1 | -0.515% (inactive) | –

Row | SMILES | activity, negative = inhibition | Potency
26 | SCc1nc2ccc(Cl)cc2[nH]1 | -2.28% (inactive) | –
27 | O=c1[nH]c2cc(Br)ccc2n2cccc12 | 3.58% (inactive) | –
28 | CCOC(=O)Nc1ccc2c(c1)N(C(=O)CN1CCN3CCCC3C1)c1ccccc1CC2 (centres undefined) | -0.581% (inactive) | –
29 | COc1ccc(-c2nc(C)c(CCNC(=O)c3ccc(C(F)(F)F)cc3)s2)cc1OC | 11.9% (inactive) | –
30 | CC(C)(C)SCCNC(=O)c1cccc([N+](=O)[O-])c1 | 9.19% (inactive) | –
31 | O=[N+]([O-])c1cc(S(=O)(=O)N2CCCC2)ccc1NN=C1CCCC1 | -8.61% (inactive) | –
32 | Cc1cc(C)cc(NC(=O)CSc2nc(=O)n(CCN3CCOCC3)c3c2CCC3)c1 | -26.2% (inactive) | –
33 | CCOC(=O)c1cc(OC(=O)c2ccccc2Cl)n(-c2ccccc2)n1 | -17.4% (inactive) | –
34 | COc1ccc(CCNC(=O)C(=O)NCC(c2ccco2)S(=O)(=O)c2cccs2)cc1OC (centres undefined) | 1.36% (inactive) | –
35 | CC1(C)CC(N2CCN(C(c3ccccc3)c3ccccc3)CC2)=CC(=[N+]2CCCCC2)C1 | – | 6.31 µM (active)
36 | CCOc1ccc(NC(=O)CC2C(=O)N(c3cccc(OC)c3)C(=O)N2C2CCCCC2)cc1 (centres undefined) | -13.9% (inactive) | –
37 | Cc1oc2ccc(O)c(CN3CCC(C)CC3)c2c1C(=O)Nc1ccccc1 | 17.7% (inactive) | –
38 | CCC(C)NC(=O)Cn1c(=O)n(-c2ccc(Cl)cc2)c(=O)c2c3c(sc21)CCCC3 (centres undefined) | -12.6% (inactive) | –
39 | OCCCNc1nccc(-c2cc(Nc3cccc(Cl)c3)ncn2)n1 | – | 0.447 µM (active)
40 | COc1cccc(CNc2nccn(-c3ccc(OC)c(OC)c3)c2=O)c1 | 1.79% (inactive) | –
41 | Cn1c(=O)c2c(SCC(=O)NCC3CCCO3)nc(-c3ccccc3F)nc2n(C)c1=O (centres undefined) | -1.79% (inactive) | –
42 | O=C(NC1CCN(Cc2ccccc2)CC1)c1cc(Br)c(Br)[nH]1 | -7.55% (inactive) | –
43 | COc1ccccc1-n1nnnc1S(=O)(=O)Cc1ccc(Cl)cc1 | – | 7.08 µM (active)
44 | O=C(CC1Oc2ccc(Cl)cc2NC1=O)NCc1ccccc1 (centres undefined) | -15.2% (inactive) | –
45 | O=C(Nc1ccc(Br)cn1)c1ccc([N+](=O)[O-])o1 | – | 10 µM (active)
46 | Cc1ccc(-n2c3nc(=O)[nH]c(=O)c-3cc3c(Cl)cccc32)cc1 | 8.21% (inactive) | –
47 | CCOc1ccc(N2CC(c3nc4ccccc4n3CCOc3ccc(OC)cc3)CC2=O)cc1 (centres undefined) | -16.7% (inactive) | –
48 | CC(=O)c1ccc(NC(=O)CSc2nnc(NC(=O)Nc3ccccc3)s2)cc1 | -0.835% (inactive) | –
49 | CCOC(=O)c1c(-c2ccccc2)oc2cc(Br)c(O)c(C=O)c12 | 0% (inactive) | –
50 | CCOC(=O)Cn1c(=O)n(C2CCCCC2)c2nc(-c3cccc(OC)c3)nc(C(N)=O)c21 | 1.49% (inactive) | –

Row | SMILES | activity, negative = inhibition | Potency
51 | O=C(O)c1ccc2c(c1)N(Cc1ccc(F)cc1)C(=O)c1ccccc1S2=O (centres undefined) | -28.9% (inactive) | –
52 | CCc1nccn1S(=O)(=O)c1cc(Br)ccc1Br | 3.54% (inactive) | –
53 | O=C(CCc1nc(CN2CCN(S(=O)(=O)c3ccc(F)cc3)CC2)no1)N1CCCCC1 | 15.1% (inactive) | –
54 | Cc1ccc(C)c(N2CCN(S(=O)(=O)c3ccc4c(c3)oc(=O)n4C)CC2)c1 | -8.2% (inactive) | –
55 | Cc1onc(-c2c(F)cccc2Cl)c1C(=O)N(C)CC(=O)Nc1cccc(F)c1 | -2.61% (inactive) | –
56 | O=C(COc1ccc(Br)cc1F)NC1CCN(Cc2ccccc2)CC1 | 13.6% (inactive) | –
57 | CN1CCN(c2oc(-c3ccc(COc4ccc(Cl)cc4)o3)nc2C#N)CC1 | -13.8% (inactive) | –
58 | Cc1ccccc1-c1n[nH]c(=S)n1/N=C/c1ccc(-c2ccccc2Br)o1 | 1.01% (inactive) | –
59 | COc1cccc2c1C(=O)c1c(O)c3c(c(O)c1C2=O)CC(O)(C(C)=NNC(=O)c1ccc(Cl)c(Cl)c1)CC3OC1CC(N)C(O)C(C)O1 (centres undefined) | – | 1.12 µM (active)
60 | Cc1cccc(NC(=O)Cn2c(C(F)(F)F)nc3ccccc32)c1C | -19.4% (inactive) | –
61 | O=C(CSc1nc2nccnc2c(=O)n1CCc1c[nH]c2ccccc12)Nc1ccccc1F | -19.6% (inactive) | –
62 | Cc1nnc(SCc2cc(=O)c3cc(F)ccc3[nH]2)n1C | -0.0891% (inactive) | –
63 | CCOC(=O)c1ccc(NC2=CC(c3ccc(OCC)cc3)N(c3ccc(C(=O)OCC)cc3)C2=O)cc1 (centres undefined) | 11.5% (inactive) | –
64 | COc1ccc(-c2nc3c4ccccc4n(CC(=O)Nc4ccc(C(C)=O)cc4)c(=O)n3n2)cc1 | -19% (inactive) | –
65 | CC(=O)c1ccc(-c2cnc3c(NC=O)cc(-c4cccc(NS(C)(=O)=O)c4)cn23)cc1 | – | 7.08 µM (active)
66 | Cn1c(NCc2cccnc2)nc2cc(-c3ccc(F)cc3)sc2c1=O | 17.1% (inactive) | –
67 | CCc1cnc2c(c1SCC(=O)N1CCC(C)CC1)c(=O)n(C)c(=O)n2C | 0.0678% (inactive) | –
68 | CCOC(=O)C1CCN(C(=O)CSc2c3c(nc4ccc(Cl)cc24)CCCC3)CC1 | – | 15.8 µM (active)
69 | CN(C)CCNC(=O)c1ccc(Cl)c2cc3ccccc3nc12 | – | 3.55 µM (active)
70 | COc1cccc(NC(=O)C(Sc2nnnn2C)c2ccccc2)c1 (centres undefined) | -1.18% (inactive) | –
71 | CC(C)(C)OC(=O)N(Cc1ccco1)S(=O)(=O)c1ccccc1Br | 6.04% (inactive) | –
72 | CC(=O)Nc1ccc(C=Cc2ccc([N+](=O)[O-])cc2)cc1 | -0.331% (inactive) | –
73 | CCC1(C)CC(=O)c2c(ccc3oc(C(=O)Nc4ccc(C(C)=O)cc4)c(C)c23)O1 (centres undefined) | 3.5% (inactive) | –
74 | COc1ccc(CCC(=O)NCc2ccc3c(c2)CCN3C(=O)c2ccc(F)cc2)cc1 | 13.9% (inactive) | –
75 | O=[N+]([O-])c1ccc(S(=O)(=O)N2CCN(c3nc(-c4ccccc4)nc4ccccc34)CC2)cc1 | 3.85% (inactive) | –

Row | SMILES | activity, negative = inhibition | Potency
76 | Cc1ccc(-c2nc(=N)sn2Cc2ccccc2)cc1 | 4.17% (inactive) | –
77 | Cc1ccc(C(=O)Nc2ccccc2F)cc1S(=O)(=O)N1CCOCC1 | 10.2% (inactive) | –
78 | Cc1ccccc1-c1nc(SCC(=O)N(C)c2ccccc2)c2c(=O)n(C)c(=O)n(C)c2n1 | 6.3% (inactive) | –
79 | COc1ccccc1NC(=O)/C=C/C(N)=O | – | 12.6 µM (active)
80 | COc1cc(/C=C2\Oc3ccc(C#Cc4ccc(O)cc4)cc3C2=O)cc(OC)c1 | – | 7.08 µM (active)
81 | COc1ccc(NS(=O)(=O)c2cc(NC(=O)/C=C/c3cc(OC)c(OC)c(OC)c3)ccc2N2CCCCC2)cc1 | 0% (inactive) | –
82 | CC(C)CC[n+]1ccn(C2=C([O-])c3ccccc3C(=O)/C2=N\S(=O)(=O)c2ccccc2)c1 | – | 3.16 µM (active)
83 | COc1c(Cl)cc(C(=O)N(Cc2ccccc2F)C2CCS(=O)(=O)C2)cc1Cl (centres undefined) | -28.9% (inactive) | –
84 | CCOC(=O)c1ccc2c(c1)N(Cc1cccc(OC)c1)C(=O)c1ccccc1S2(=O)=O | -6.73% (inactive) | –
85 | CCOc1ccc2nc(C(=O)N3CCCC(C)C3)sc2c1 (centres undefined) | 3.8% (inactive) | –
86 | Nc1ccc(Nc2ccccc2)cc1 | – | 14.1 µM (active)
87 | CCOc1cc(C2C(C(=O)c3ccco3)=C(O)C(=O)N2Cc2ccccc2)ccc1O (centres undefined) | -23% (inactive) | –
88 | COC(=O)COc1cccc2c(=O)n(CC(=O)NCc3ccccc3)ccc12 | – | 8.91 µM (active)
89 | COc1ccccc1-n1nnnc1SCC(=O)NC(=O)Cc1ccccc1 | -4.63% (inactive) | –
90 | CC1CCCCC1NC(=O)/C(C#N)=C/C=C/c1ccccc1[N+](=O)[O-] (centres undefined) | – | 20 µM (active)
91 | COc1cc(CN(C(=O)c2ccccc2Br)c2ccccn2)cc(OC)c1OC | -7.28% (inactive) | –
92 | Cc1ccc(CNC(=O)CSc2c(C)cnc3c2c(=O)n(C)c(=O)n3C)cc1 | 3.08% (inactive) | –
93 | CCOC(=O)c1ccc(NC(=O)CNC(=O)c2ccco2)cc1 | 1.66% (inactive) | –
94 | COc1ccc(-n2c(=O)c3ccccc3n(Cc3ccccc3Cl)c2=O)cc1 | -14.6% (inactive) | –
95 | COCCN(CCOC)S(=O)(=O)c1ccc(C(=O)Nc2nc3c(s2)CCc2ccccc2-3)cc1 | -15.9% (inactive) | –
96 | COc1ccc(OC)c(CCNC(=O)CCCn2c(=O)c3cccn3c3cccnc32)c1 | -4.81% (inactive) | –
97 | COc1cccc(-c2cc3nc4c(c(N5CCC6(CC5)OCCO6)n3n2)CCCC4)c1 | – | 12.6 µM (active)
98 | Cc1cccc(CN2CCN(C3CN(Cc4ccccc4)S(=O)(=O)C3)CC2)c1 (centres undefined) | -23.2% (inactive) | –
99 | COc1ccccc1N1CCN(/N=C\C(Br)=C\c2ccccc2)CC1 | -15.2% (inactive) | –
